Measured values reported in the supplement of paper PMC10849652.
Of roughly 8,800 targets only a part is listed; those with a hit were picked by preference. About 0.5% of all pairs of compound and target were hits.

What was measured:
Assay in all cases: log2 fold change, soluble protein after heating vs DMSO (PISA); higher = thermal stabilisation; K562 lysate, 10 uM; active = over 0.2 and 3.5 SD of the protein, either way, in both replicates (recomputed)
[1] = compound: C1=CC=C(C=C1)[C@H](COC2=CC3=C(C=C2)NC(=O)N3)NC(=O)C4=CC=CN(C4=O)CC5=CC(=C(C=C5)F)F
In short: (§1)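 Values give the log-two fold change in thermal stability against solvent controls, from duplicates. Crude K562 extract at 1 mg/mL protein, made by dounce homogenisation in PBS pH 7.4 with 1 mM MgCl2, was treated with 10 μM compound for 30 min. After 3 min heating across 48°C-58°C, aliquots were pooled, adjusted to 0.5% NP-40 at 4°C and centrifuged at 21,000xg for 90 min. The supernatant was measured by TMTpro 16plex LC-MS/MS with channel sums equalised.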

[2] = compound: CC1=C(SC2=C1C(=N[C@H](C3=NN=C(N32)C)CC(=O)N)C4=CC=C(C=C4)Cl)C
In short: as §1

[3] = compound: CC1=C2C(=CC=C1)N=C(N(C2=O)C3=CC=CC=C3C)CN4C=NC5=C(N=CN=C54)N
In short: as §1

[4] = compound: Cc1sc2c(c1C)C(c1ccc(Cl)cc1)=N[C@@H](CC(=O)OC(C)(C)C)c1nnc(C)n1-2
In short: as §1

[5] = compound: c1ccc([C@@H]2C[C@H]2NC2CCNCC2)cc1
In short: as §1

Measured: log2 fold change

WEE1 (UniProt P30291)
inactive: [1] -0.002 | [2] -0.099 | [3] -0.047 | [4] 0.03

UQCC2 (UniProt Q9BRT2)
inactive: [1] 0.008 | [2] 0.019 | [3] -0.056 | [4] -0.057 | [5] 0.095

VAV3 isoform 4 (UniProt Q9UKW4)
inactive: [1] 0.089 | [2] -0.012 | [3] 0.096 | [4] 0.001 | [5] -0.391

VRK1 (UniProt Q99986)
inactive: [1] -0.002 | [2] 0.017 | [3] 0.023 | [4] -0.005 | [5] 0.034

VPS33A (UniProt Q96AX1)
inactive: [1] 0 | [2] 0.017 | [3] 0.014 | [4] -0.013 | [5] -0.01

VPS13C (UniProt Q709C8)
inactive: [1] -0.111 | [2] -0.002 | [3] 0.061 | [4] 0.018 | [5] 0.008

ZC3H11A (UniProt O75152)
inactive: [1] -0.015 | [2] 0 | [3] 0.081 | [4] 0.023 | [5] 0.063

WDR6 (UniProt Q9NNW5)
Chain of UniProt Q9NNW5 (Q9NNW5 whole entry, looked up): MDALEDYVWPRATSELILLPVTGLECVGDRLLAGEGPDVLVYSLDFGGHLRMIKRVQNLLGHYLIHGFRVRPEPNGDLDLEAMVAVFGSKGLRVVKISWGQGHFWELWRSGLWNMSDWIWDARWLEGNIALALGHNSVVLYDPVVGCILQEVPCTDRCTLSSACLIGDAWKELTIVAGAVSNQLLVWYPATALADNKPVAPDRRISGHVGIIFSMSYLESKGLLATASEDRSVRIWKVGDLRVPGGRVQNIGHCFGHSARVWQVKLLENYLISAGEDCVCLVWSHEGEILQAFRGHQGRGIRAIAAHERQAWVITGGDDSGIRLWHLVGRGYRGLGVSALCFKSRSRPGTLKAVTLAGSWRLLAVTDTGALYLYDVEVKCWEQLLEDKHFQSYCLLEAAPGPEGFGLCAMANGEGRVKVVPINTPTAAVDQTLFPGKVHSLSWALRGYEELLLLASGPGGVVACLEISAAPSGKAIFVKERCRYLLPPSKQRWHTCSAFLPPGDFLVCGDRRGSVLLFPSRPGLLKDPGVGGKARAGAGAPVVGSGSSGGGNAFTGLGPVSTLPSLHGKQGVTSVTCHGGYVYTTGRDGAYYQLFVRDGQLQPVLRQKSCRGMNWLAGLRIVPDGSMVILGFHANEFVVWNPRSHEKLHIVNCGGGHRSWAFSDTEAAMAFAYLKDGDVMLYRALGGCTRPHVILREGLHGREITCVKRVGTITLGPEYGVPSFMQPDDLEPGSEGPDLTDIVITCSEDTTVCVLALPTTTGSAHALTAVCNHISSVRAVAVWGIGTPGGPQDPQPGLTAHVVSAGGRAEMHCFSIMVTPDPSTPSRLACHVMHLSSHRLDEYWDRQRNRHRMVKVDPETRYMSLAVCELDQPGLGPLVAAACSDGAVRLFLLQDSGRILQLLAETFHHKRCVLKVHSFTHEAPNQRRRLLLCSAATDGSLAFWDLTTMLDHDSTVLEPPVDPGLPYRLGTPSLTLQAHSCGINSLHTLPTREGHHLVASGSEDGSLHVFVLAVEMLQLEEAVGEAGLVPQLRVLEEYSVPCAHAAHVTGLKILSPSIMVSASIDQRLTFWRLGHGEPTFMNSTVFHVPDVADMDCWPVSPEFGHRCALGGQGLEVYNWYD
inactive: [1] -0.001 | [2] 0.02 | [3] 0.008 | [4] -0.021 | [5] -0.013

YME1L1 (UniProt Q96TA2)
inactive: [1] 0.004 | [2] -0.021 | [3] 0.032 | [4] -0.008 | [5] 0.002

WDR62 isoform 4 (UniProt O43379)
inactive: [1] 0.026 | [2] -0.004 | [3] -0.011 | [4] 0.003 | [5] 0.038

ZNF217 (UniProt O75362)
inactive: [1] -0.037 | [2] 0.075 | [3] 0.129 | [4] 0.053 | [5] 0

YDJC (UniProt A8MPS7)
inactive: [1] 0.001 | [2] -0.012 | [3] -0.003 | [4] 0.012 | [5] 0.018

VPS35L (UniProt Q7Z3J2)
inactive: [1] 0.013 | [2] 0.004 | [3] 0.044 | [4] -0.032 | [5] 0.013

USP34 (UniProt Q70CQ2)
inactive: [1] -0.002 | [2] -0.015 | [3] 0 | [4] -0.004 | [5] 0.073

UNC45A (UniProt Q9H3U1)
inactive: [1] -0.036 | [2] -0.011 | [3] 0.036 | [4] 0.004 | [5] 0.039

VPS41 (UniProt P49754)
inactive: [1] -0.046 | [2] 0.005 | [3] -0.016 | [4] 0.067 | [5] 0.13

WDR20 isoform 7 (UniProt Q8TBZ3)
inactive: [1] -0.037 | [2] -0.002 | [3] 0.035 | [4] -0.176 | [5] -0.124

XPO5 (UniProt Q9HAV4)
inactive: [1] -0.046 | [2] -0.021 | [3] 0.002 | [4] -0.021 | [5] 0.032

WRN (UniProt Q14191)
inactive: [1] 0.006 | [2] -0.017 | [3] 0.009 | [4] 0.01 | [5] 0.006

UNKL (UniProt E9PDK2)
inactive: [1] -0.025 | [2] 0.09 | [3] 0.249 | [4] 0.022

ZFYVE19 isoform 3 (UniProt Q96K21)
inactive: [1] 0.062 | [2] -0.075

USP9X (UniProt Q93008)
inactive: [1] -0.033 | [2] 0.005 | [3] 0.014 | [4] 0.008 | [5] -0.001

YES1 (UniProt P07947)
inactive: [1] -0.068 | [2] -0.099 | [3] 0.009 | [4] -0.045 | [5] 0

ZMYM4 (UniProt Q5VZL5)
inactive: [1] 0.133 | [2] -0.081 | [3] -0.054 | [4] -0.023 | [5] 0.011

VANGL1 (UniProt Q8TAA9)
inactive: [1] 0.064 | [2] 0.088 | [3] -0.055 | [4] -0.004 | [5] -0.076

ZNHIT6 (UniProt Q9NWK9)
inactive: [1] 0.106 | [2] -0.063 | [3] 0.013 | [4] 0.089 | [5] 0.008

ULK3 isoform 4 (UniProt Q6PHR2)
inactive: [1] -0.015 | [2] 0.043 | [3] -0.117 | [4] -0.026 | [5] 0.125

YTHDF3 (UniProt Q7Z739)
inactive: [1] -0.111 | [2] 0.021 | [3] 0.063 | [4] -0.01 | [5] -0.018

WAC (UniProt Q9BTA9)
inactive: [1] -0.03 | [2] 0.056 | [3] -0.013 | [4] 0.041 | [5] 0.037

ZFYVE19 (UniProt Q96K21)
inactive: [1] 0.076 | [2] 0.042 | [3] 0.012 | [4] -0.032 | [5] -0.183

UXT isoform 2 (UniProt Q9UBK9)
inactive: [1] 0.033 | [2] 0.026 | [3] 0.008 | [4] -0.053 | [5] -0.071

UTP3 (UniProt Q9NQZ2)
Chain of UniProt Q9NQZ2 (Q9NQZ2 whole entry, looked up): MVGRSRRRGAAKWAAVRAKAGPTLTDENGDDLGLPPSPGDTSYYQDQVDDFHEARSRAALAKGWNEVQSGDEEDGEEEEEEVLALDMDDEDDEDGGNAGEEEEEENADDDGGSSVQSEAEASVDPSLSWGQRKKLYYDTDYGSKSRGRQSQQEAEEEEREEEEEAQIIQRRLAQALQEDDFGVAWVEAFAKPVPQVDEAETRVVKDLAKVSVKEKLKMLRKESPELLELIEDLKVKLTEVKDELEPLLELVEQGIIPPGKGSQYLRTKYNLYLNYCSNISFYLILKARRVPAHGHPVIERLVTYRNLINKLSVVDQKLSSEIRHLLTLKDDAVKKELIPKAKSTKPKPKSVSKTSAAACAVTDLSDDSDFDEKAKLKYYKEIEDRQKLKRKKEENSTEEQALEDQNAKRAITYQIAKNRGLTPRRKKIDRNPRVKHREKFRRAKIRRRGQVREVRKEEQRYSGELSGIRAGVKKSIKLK
inactive: [1] -0.009 | [2] -0.035 | [3] 0.076 | [4] -0.158 | [5] 0.018

ZHX1 (UniProt Q9UKY1)
inactive: [1] 0.016 | [2] 0.036 | [3] 0.022 | [4] -0.224 | [5] -0.22

WDCP (UniProt Q9H6R7)
inactive: [1] 0.023 | [2] 0.068 | [3] -0.04 | [4] 0.049 | [5] 0.025

ZC3H13 (UniProt Q5T200)
inactive: [1] -0.005 | [2] -0.039 | [3] 0.013 | [4] -0.061 | [5] 0.136

VARS (UniProt P26640)
Chain of UniProt P26640 (P26640 whole entry, looked up): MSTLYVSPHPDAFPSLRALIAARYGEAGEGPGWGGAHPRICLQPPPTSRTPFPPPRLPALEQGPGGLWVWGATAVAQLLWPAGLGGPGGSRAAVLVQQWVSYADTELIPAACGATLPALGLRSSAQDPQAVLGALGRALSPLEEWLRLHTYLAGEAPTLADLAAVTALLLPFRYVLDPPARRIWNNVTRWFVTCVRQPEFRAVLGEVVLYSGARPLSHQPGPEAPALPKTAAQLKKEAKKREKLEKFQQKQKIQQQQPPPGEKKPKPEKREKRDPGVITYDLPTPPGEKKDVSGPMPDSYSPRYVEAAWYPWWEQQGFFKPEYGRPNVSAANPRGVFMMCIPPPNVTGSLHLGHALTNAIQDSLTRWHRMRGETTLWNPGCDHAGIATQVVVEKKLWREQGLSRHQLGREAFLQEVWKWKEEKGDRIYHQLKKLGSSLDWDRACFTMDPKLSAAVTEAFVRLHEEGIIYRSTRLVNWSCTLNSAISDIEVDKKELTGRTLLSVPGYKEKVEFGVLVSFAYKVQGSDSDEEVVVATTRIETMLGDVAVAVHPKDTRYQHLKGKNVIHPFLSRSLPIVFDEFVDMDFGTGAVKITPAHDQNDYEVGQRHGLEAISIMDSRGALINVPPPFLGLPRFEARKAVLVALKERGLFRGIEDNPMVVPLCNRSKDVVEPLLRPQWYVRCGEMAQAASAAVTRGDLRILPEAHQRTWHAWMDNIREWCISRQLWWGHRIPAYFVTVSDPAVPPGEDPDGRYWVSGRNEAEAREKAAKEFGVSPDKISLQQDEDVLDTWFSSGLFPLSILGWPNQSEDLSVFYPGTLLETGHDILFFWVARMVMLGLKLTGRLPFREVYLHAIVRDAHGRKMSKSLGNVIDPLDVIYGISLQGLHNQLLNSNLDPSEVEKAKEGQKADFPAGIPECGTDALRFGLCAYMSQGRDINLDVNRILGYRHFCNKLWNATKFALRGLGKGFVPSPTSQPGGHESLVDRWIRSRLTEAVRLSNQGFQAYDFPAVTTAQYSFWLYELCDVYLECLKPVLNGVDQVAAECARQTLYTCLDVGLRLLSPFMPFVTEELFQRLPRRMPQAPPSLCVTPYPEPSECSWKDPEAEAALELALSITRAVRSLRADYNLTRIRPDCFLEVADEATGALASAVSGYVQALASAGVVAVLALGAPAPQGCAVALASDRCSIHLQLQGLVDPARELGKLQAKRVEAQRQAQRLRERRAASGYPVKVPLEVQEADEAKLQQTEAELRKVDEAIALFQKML
inactive: [1] -0.022 | [2] 0.013 | [3] 0.013 | [4] 0 | [5] 0.031

ZNF593 (UniProt O00488)
inactive: [1] -0.038 | [2] 0.051 | [3] 0.008 | [4] 0.127 | [5] 0.035

VPS11 (UniProt Q9H270)
Chain of UniProt Q9H270 (Q9H270 whole entry, looked up): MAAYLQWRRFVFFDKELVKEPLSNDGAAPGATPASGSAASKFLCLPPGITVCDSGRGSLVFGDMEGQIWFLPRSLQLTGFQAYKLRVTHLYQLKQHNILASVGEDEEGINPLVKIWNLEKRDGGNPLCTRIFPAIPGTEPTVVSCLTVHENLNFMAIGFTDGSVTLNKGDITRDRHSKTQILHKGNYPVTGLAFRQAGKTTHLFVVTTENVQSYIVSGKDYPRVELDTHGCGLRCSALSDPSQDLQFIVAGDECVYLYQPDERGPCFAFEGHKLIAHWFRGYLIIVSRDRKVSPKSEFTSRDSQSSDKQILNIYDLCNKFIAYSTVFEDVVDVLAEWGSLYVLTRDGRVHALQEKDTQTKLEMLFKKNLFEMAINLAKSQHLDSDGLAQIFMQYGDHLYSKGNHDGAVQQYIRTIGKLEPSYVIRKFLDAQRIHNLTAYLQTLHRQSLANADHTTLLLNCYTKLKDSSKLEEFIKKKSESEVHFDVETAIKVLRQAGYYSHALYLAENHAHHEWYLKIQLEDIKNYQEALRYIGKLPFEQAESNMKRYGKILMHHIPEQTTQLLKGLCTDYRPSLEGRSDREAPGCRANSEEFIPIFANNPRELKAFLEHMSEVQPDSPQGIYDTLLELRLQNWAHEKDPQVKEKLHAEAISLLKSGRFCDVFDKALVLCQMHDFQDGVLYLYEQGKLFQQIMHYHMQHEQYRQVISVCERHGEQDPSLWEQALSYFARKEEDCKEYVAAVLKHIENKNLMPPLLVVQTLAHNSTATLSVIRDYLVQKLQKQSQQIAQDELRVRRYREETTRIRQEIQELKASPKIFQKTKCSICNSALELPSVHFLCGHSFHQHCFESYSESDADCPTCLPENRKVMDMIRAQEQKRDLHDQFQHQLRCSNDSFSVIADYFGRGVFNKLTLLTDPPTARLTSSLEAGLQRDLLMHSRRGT
inactive: [1] -0.018 | [2] -0.001 | [3] 0.044 | [4] 0.048 | [5] 0.029

ZNF644 (UniProt Q9H582)
inactive: [1] 0 | [2] 0.003 | [3] -0.098 | [4] -0.009 | [5] 0.01

YTHDC2 (UniProt Q9H6S0)
inactive: [1] 0.004 | [2] -0.018 | [3] -0.078 | [4] -0.002 | [5] 0.058

VPS18 (UniProt Q9P253)
inactive: [1] -0.014 | [2] 0.013 | [3] 0.032 | [4] 0.067 | [5] 0.012

ZMAT2 (UniProt Q96NC0)
inactive: [1] 0.037 | [2] -0.01 | [3] 0.03 | [4] 0.03 | [5] 0.013

USP48 isoform 8 (UniProt Q86UV5)
Chain of UniProt Q86UV5 (Q86UV5 whole entry, looked up): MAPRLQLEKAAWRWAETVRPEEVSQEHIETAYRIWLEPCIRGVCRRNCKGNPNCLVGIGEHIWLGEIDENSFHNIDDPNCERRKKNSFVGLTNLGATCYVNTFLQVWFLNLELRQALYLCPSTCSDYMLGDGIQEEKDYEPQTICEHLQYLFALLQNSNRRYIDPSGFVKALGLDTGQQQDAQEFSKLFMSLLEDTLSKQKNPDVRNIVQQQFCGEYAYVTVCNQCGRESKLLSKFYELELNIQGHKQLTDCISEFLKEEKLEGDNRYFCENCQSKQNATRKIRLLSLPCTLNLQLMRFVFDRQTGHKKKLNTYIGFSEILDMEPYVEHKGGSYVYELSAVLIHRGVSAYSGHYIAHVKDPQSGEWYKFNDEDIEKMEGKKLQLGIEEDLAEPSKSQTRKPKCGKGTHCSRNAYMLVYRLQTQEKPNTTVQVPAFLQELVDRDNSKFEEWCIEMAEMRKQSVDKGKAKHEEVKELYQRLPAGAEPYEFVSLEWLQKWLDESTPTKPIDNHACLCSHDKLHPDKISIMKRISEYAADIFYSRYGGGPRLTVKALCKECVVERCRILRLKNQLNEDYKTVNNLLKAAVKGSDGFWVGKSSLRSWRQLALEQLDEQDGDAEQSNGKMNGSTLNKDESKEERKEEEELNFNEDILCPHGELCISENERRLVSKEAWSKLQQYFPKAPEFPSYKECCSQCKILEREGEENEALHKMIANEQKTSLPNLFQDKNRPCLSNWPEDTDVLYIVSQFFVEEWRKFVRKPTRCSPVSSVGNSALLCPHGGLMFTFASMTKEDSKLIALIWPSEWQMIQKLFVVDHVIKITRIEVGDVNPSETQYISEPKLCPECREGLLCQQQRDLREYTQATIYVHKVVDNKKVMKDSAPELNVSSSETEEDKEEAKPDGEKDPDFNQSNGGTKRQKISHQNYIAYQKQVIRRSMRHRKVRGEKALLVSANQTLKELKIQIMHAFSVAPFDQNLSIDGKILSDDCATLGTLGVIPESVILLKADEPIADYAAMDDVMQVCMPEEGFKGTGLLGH
inactive: [1] 0.006 | [2] -0.016 | [3] 0.015 | [4] 0.003 | [5] 0.035

ZC2HC1A (UniProt Q96GY0)
inactive: [1] 0.059 | [2] -0.046 | [3] -0.018 | [4] 0.106 | [5] -0.058

WDR91 (UniProt A4D1P6)
inactive: [1] -0.009 | [2] 0.027 | [3] 0.009 | [4] -0.02 | [5] 0.026

WDHD1 (UniProt O75717)
inactive: [1] 0.018 | [2] -0.011 | [3] -0.017 | [4] 0.011 | [5] 0.067

UPF3B (UniProt Q9BZI7)
inactive: [1] 0.031 | [2] -0.008 | [3] -0.043 | [4] 0.022 | [5] -0.097

WDR45 isoform 2 (UniProt Q9Y484)
inactive: [1] -0.024 | [2] 0.061 | [3] 0.073 | [4] -0.018 | [5] -0.014

ZFPM1 (UniProt Q8IX07)
inactive: [1] 0.073 | [2] -0.033 | [3] -0.012 | [4] -0.036 | [5] 0.078

USE1 (UniProt Q9NZ43)
Chain of UniProt Q9NZ43 (Q9NZ43 whole entry, looked up): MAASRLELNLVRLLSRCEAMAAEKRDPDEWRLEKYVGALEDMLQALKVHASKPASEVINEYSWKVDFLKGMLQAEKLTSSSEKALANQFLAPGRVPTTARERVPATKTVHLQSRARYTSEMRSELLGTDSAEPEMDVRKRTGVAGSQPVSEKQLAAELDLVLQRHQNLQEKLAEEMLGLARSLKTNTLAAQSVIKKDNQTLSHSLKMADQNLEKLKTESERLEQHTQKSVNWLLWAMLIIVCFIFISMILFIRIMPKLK
inactive: [1] 0.006 | [2] 0.008 | [3] -0.119 | [4] -0.109 | [5] -0.002

ZC3HC1 (UniProt Q86WB0)
inactive: [1] 0.002 | [2] 0.045 | [3] 0.006 | [4] 0.019 | [5] 0.061

VPS4A (UniProt Q9UN37)
inactive: [1] -0.056 | [2] 0.034 | [3] -0.102 | [4] 0.017 | [5] 0.074

UNC13A (UniProt Q9UPW8)
inactive: [5] -0.966

WAC isoform 5 (UniProt Q9BTA9)
inactive: [4] -0.232

WDR7 (UniProt Q9Y4E6)
inactive: [1] 0.055 | [2] 0.011 | [3] 0.019 | [4] 0.029 | [5] -0.027
